Experiment [1] deals with T1, N4 mini-vRNAP (His-tagged) (Bacteriophage N4, UniProt Q859P9 SEQ:34-1143).
T1 chain: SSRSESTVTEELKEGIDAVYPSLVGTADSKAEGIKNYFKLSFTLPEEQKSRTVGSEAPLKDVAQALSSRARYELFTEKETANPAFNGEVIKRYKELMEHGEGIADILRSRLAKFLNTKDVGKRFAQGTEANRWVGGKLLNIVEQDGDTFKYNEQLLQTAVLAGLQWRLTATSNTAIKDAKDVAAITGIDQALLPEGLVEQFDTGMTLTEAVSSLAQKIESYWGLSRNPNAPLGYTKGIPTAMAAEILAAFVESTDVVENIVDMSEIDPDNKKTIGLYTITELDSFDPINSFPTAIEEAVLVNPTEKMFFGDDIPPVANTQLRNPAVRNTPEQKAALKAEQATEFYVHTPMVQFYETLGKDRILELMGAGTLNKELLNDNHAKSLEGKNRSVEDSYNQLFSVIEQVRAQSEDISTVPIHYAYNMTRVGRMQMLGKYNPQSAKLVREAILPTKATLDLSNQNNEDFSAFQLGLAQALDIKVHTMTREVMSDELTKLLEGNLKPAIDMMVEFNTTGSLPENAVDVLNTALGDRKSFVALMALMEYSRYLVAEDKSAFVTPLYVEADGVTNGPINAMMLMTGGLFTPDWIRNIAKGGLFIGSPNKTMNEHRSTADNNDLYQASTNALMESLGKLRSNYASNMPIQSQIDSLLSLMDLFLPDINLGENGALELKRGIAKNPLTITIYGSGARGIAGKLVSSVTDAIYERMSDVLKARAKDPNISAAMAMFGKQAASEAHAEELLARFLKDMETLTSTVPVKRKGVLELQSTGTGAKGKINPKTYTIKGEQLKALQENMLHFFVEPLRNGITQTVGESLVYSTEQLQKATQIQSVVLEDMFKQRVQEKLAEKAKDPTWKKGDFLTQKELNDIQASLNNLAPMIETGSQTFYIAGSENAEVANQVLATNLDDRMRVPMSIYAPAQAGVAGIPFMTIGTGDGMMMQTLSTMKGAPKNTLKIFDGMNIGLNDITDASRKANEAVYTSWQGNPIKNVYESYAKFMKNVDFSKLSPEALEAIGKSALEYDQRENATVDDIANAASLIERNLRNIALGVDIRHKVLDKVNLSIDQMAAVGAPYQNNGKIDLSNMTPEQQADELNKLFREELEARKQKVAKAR
The experiment is described as follows: filter; further one order of magnitude reduction. The following applies: tags: N-terminal hexahistidine (pBAD); label: 32P end-label; hairpin; ssDNA; [none].

Experiment [2] concerns the target T1, N4 mini-vRNAP (His-tagged). The experiment can be described thus: filter; two orders of magnitude reduction. The note with it: tags: N-terminal hexahistidine (pBAD); label: 32P end-label; hairpin, 8 bp stem; ssDNA; [none].

These results are taken from patent US20040191812, “Target-dependent transcription using deletion mutants of N4 RNA polymerase” (published 2004).

Turning to TCCAAAAGAAGCGGAGCTTCTTTTG, the binding signal in experiment [1] is ~1000 fold lower affinity than wild type.

Consider TCCAAAAGAAGCGGAGCTTCTTT, for which the binding signal in experiment [2] is ~100 fold lower affinity than wild type.
